Experimental data from the supplement of paper PMC10849652.
The full data set covers some 8,800 targets. This sample favours those with a hit. About 0.5% of all pairs of compound and target were hits. A number with no mark means an inactive call.

Key:
Test in all cases: log2 fold change, soluble protein after heating vs DMSO (PISA); higher = thermal stabilisation; K562 lysate, 10 uM; active = over 0.2 and 3.5 SD of the protein, either way, in both replicates (recomputed)
vemurafenib = compound: CCCS(=O)(=O)Nc1ccc(F)c(C(=O)c2c[nH]c3ncc(-c4ccc(Cl)cc4)cc23)c1F [vemurafenib]
Summary of the method: (§1)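 K562 pellets were dounce-homogenised in PBS pH 7.4 with 1 mM MgCl2, and the crude extract at 1 mg/mL protein was treated with 10 μM compound for 30 min. Aliquots were heated for 3 min across 48°C-58°C, pooled, and brought to 0.5% NP-40 at 4°C; soluble protein was the supernatant after 21,000xg for 90 min. Soluble protein was quantified by TMTpro 16plex LC-MS/MS with channel sums equalised, and reported as log2 fold change in thermal stability against DMSO controls, with values from duplicates.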

[1] = compound: CCCS(=O)(=O)Nc1ccc(F)c(C(=O)c2c[nH]c3ncc(Cl)cc23)c1F
Summary of the method: as §1

barasertib = compound: CCN(CCCOc1ccc2c(Nc3cc(CC(=O)Nc4cccc(F)c4)[nH]n3)ncnc2c1)CCOP(=O)(O)O [barasertib]
Summary of the method: as §1

[2] = compound: CC[C@@H]1C(=O)N(C)c2cnc(Nc3ccc(C(=O)NC4CCN(C)CC4)cc3OC)nc2N1C1CCCC1
Summary of the method: as §1

volasertib = compound: CC[C@@H]1C(=O)N(C)c2cnc(Nc3ccc(C(=O)N[C@H]4CC[C@H](N5CCN(CC6CC6)CC5)CC4)cc3OC)nc2N1C(C)C [volasertib]
Summary of the method: as §1

[3] = compound: CCn1c(C(=O)N(C2CC2)C2CC2)cc2c3c(ncn3C)c(Nc3cc(C)n(C)n3)nc21
Summary of the method: as §1

[4] = compound: CCn1cc(-c2ccnc3[nH]c(-c4cccc(CN(C)C)c4)cc23)c(-c2ccc(NC(=O)N(C)C)cc2)n1
Summary of the method: as §1

[5] = compound: CN1CCC(CNc2ccc3ncc(-c4cccc(OC(F)(F)F)c4)n3n2)CC1
Summary of the method: as §1

saracatinib = compound: CN1CCN(CCOc2cc(OC3CCOCC3)c3c(Nc4c(Cl)ccc5c4OCO5)ncnc3c2)CC1 [saracatinib]
Summary of the method: as §1

sotrastaurin = compound: CN1CCN(c2nc(C3=C(c4c[nH]c5ccccc45)C(=O)NC3=O)c3ccccc3n2)CC1 [sotrastaurin]
Summary of the method: as §1

alvocidib = compound: CN1CC[C@H](c2c(O)cc(O)c3c(=O)cc(-c4ccccc4Cl)oc23)[C@H](O)C1 [alvocidib]
Summary of the method: as §1

Tubastatin A = compound: CN1CCc2c(c3ccccc3n2Cc2ccc(C(=O)NO)cc2)C1 [Tubastatin A]
Summary of the method: as §1

[6] = compound: CNC(=O)C1=CC=CC=C1NC2=NC(=NC=C2Cl)NC3=C(C=C(C=C3)N4CCOCC4)OC
Summary of the method: as §1

defactinib = compound: CNC(=O)c1ccc(Nc2ncc(C(F)(F)F)c(NCc3nccnc3N(C)S(C)(=O)=O)n2)cc1 [defactinib]
Summary of the method: as §1

[7] = compound: CNc1nc(-c2ccc3c(N)n[nH]c3c2)cc(N2C[C@@H](C(=O)NC3CCCCC3)CC[C@H]2C)n1
Summary of the method: as §1

encorafenib = compound: COC(=O)N[C@@H](C)CNc1nccc(-c2cn(C(C)C)nc2-c2cc(Cl)cc(NS(C)(=O)=O)c2F)n1 [encorafenib]
Summary of the method: as §1

[8] = compound: COC(=O)[C@H](CCSC)NC(=O)C1=C(C=C(C=C1)NC[C@H](CS)N)C2=CC=CC=C2
Summary of the method: as §1

alisertib = compound: COc1cc(Nc2ncc3c(n2)-c2ccc(Cl)cc2C(c2c(F)cccc2OC)=NC3)ccc1C(=O)O [alisertib]
Summary of the method: as §1

[9] = compound: COc1cc2nc(-c3cc(F)ccc3O)nc(N[C@@H]3CNC[C@H]3C(C)(C)O)c2cc1OC
Summary of the method: as §1

gefitinib = compound: COc1cc2ncnc(Nc3ccc(F)c(Cl)c3)c2cc1OCCCN1CCOCC1 [gefitinib]
Summary of the method: as §1

Chain of UniProt Q9NZN8 (Q9NZN8 whole entry, looked up): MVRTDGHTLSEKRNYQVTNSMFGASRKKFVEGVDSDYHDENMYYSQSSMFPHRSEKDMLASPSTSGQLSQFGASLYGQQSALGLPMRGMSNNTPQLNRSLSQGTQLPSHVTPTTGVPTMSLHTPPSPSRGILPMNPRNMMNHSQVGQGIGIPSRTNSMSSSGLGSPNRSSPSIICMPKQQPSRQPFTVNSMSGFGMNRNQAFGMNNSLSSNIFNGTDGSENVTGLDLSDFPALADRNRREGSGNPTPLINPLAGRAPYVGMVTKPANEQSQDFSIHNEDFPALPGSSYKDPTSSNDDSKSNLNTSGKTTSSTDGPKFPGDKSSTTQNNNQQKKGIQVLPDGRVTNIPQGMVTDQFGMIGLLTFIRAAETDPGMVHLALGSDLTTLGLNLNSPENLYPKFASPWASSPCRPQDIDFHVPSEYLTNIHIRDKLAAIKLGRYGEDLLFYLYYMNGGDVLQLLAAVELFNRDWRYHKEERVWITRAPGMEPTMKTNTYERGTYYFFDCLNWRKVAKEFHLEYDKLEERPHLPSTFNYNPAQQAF
Chain of UniProt P50570 (P50570 whole entry, looked up): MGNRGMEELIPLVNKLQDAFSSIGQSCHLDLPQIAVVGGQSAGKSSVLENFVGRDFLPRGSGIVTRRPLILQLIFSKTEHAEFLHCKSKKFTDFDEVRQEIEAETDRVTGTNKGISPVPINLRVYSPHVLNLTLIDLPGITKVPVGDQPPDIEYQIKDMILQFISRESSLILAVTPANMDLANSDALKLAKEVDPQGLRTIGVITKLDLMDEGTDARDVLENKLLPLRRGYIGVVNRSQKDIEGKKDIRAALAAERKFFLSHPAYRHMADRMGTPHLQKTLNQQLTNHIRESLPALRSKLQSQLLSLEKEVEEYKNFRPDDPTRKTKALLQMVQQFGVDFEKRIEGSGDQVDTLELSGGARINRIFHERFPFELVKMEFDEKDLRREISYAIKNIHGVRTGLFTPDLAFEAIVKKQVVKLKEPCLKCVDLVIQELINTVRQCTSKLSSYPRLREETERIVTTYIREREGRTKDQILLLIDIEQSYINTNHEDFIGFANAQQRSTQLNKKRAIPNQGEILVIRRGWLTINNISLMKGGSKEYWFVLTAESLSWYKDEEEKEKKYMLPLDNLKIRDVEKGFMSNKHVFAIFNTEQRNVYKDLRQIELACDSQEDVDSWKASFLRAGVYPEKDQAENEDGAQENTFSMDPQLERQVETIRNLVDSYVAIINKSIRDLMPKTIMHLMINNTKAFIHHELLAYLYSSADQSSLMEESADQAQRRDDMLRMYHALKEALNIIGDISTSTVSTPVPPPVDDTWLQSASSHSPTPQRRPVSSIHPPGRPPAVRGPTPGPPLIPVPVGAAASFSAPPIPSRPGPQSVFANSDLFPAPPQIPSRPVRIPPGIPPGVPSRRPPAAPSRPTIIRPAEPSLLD
Chain of UniProt P04080 (P04080 whole entry, looked up): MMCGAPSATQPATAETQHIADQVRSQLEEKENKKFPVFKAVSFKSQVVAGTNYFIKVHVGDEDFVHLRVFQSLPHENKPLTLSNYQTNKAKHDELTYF
Chain of UniProt Q1MSJ5 (Q1MSJ5 whole entry, looked up): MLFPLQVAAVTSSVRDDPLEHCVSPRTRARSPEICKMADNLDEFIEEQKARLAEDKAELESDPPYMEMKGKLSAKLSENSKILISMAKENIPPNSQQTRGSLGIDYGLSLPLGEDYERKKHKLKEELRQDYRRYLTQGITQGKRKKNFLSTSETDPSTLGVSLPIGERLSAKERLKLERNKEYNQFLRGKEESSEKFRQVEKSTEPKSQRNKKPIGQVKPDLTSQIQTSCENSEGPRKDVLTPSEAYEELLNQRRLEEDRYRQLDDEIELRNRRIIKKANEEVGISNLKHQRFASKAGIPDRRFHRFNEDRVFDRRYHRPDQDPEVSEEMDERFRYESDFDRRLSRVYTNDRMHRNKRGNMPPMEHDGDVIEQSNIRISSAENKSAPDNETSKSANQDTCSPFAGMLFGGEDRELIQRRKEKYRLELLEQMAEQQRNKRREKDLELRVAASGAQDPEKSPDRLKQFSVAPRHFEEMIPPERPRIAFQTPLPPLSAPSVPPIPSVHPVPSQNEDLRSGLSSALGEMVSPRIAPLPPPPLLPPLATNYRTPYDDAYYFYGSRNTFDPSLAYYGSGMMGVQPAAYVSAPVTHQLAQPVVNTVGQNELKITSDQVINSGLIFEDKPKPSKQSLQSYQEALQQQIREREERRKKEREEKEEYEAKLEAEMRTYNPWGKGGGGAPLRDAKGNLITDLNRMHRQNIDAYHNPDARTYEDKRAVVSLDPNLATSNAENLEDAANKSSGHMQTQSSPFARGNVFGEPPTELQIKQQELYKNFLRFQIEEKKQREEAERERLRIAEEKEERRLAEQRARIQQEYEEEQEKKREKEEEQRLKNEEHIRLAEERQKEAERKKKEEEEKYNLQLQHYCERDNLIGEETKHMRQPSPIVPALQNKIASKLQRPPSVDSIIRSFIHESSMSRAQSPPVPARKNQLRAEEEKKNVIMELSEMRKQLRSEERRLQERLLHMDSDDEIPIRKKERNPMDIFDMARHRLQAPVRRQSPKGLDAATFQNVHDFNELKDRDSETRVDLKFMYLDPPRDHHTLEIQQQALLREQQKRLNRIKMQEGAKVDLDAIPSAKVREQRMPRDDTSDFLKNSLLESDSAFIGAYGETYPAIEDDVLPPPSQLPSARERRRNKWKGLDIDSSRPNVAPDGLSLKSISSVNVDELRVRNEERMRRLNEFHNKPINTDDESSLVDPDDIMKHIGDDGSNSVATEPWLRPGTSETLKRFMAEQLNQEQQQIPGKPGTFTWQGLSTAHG
Chain of UniProt P00374 (P00374 whole entry, looked up): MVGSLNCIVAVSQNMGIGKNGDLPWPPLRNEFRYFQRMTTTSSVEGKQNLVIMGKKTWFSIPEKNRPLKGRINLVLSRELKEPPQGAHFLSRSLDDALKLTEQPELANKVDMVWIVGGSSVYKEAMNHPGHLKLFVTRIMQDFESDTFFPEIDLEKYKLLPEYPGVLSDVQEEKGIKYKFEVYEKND
Chain of UniProt Q9H078 (Q9H078 whole entry, looked up): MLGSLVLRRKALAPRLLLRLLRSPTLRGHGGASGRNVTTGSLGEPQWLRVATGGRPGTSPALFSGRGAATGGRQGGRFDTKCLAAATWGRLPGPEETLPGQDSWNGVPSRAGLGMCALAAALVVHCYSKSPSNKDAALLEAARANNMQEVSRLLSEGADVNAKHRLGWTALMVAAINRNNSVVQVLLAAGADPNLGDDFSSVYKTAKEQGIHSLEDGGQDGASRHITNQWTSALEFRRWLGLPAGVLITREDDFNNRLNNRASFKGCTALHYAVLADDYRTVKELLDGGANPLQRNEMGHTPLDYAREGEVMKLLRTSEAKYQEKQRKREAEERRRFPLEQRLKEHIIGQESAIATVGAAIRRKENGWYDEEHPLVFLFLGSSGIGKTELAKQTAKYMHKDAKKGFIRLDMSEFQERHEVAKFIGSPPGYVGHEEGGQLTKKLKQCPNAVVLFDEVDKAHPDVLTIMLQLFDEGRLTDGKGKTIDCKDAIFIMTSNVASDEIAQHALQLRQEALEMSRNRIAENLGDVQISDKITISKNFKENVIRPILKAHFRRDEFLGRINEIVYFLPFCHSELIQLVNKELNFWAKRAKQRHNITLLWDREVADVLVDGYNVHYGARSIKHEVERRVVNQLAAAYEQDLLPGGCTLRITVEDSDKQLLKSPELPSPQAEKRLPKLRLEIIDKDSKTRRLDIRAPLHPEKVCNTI
Chain of UniProt P51790 (P51790 whole entry, looked up): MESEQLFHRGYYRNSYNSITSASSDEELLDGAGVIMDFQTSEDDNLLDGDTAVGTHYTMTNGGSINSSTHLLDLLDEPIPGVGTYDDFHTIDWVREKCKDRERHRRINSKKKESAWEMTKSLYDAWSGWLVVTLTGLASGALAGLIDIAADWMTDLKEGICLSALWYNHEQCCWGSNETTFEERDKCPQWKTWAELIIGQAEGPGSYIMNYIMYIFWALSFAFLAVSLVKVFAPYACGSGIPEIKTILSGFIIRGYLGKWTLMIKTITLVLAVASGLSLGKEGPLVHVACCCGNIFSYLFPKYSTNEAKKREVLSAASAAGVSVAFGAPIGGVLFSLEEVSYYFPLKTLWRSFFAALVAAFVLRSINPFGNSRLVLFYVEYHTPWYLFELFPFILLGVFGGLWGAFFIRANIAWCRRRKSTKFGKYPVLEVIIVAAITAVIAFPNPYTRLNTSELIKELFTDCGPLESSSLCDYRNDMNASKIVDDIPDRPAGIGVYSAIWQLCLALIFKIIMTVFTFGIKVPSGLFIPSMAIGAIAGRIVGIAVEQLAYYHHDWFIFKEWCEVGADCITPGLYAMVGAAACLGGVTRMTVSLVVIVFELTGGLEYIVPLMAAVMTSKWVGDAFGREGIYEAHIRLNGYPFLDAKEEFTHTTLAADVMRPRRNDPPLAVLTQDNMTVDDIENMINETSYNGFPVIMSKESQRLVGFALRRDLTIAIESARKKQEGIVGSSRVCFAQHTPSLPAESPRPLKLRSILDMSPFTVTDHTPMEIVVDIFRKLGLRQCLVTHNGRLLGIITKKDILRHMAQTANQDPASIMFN
Chain of UniProt P61024 (P61024 whole entry, looked up): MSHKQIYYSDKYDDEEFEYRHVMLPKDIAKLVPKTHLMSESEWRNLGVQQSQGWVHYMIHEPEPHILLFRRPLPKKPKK
Chain of UniProt P41240 (P41240 whole entry, looked up): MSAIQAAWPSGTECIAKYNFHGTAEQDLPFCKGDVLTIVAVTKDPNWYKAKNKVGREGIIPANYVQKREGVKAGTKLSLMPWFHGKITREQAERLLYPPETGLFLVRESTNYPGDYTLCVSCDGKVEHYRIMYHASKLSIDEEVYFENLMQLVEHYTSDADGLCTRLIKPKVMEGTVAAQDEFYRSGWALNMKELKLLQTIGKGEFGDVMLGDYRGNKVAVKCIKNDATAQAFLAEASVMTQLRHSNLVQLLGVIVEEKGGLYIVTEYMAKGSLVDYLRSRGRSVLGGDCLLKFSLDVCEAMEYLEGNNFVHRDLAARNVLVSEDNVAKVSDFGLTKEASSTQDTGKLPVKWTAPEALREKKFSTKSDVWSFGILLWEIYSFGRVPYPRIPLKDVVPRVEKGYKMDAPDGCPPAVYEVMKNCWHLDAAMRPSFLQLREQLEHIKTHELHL

| Target | log2 fold change (vemurafenib) | log2 fold change [1] | log2 fold change (barasertib) | log2 fold change [2] | log2 fold change (volasertib) | log2 fold change [3] | log2 fold change [4] | log2 fold change [5] | log2 fold change (saracatinib) | log2 fold change (sotrastaurin) | log2 fold change (alvocidib) | log2 fold change (Tubastatin A) | log2 fold change [6] | log2 fold change (defactinib) | log2 fold change [7] | log2 fold change (encorafenib) | log2 fold change [8] | log2 fold change (alisertib) | log2 fold change [9] | log2 fold change (gefitinib) |
| --- | --- | --- | --- | --- | --- | --- | --- | --- | --- | --- | --- | --- | --- | --- | --- | --- | --- | --- | --- | --- |
| CUL1 (UniProt Q13616) | -0.008 | 0.001 | -0.011 | 0.034 | 0.029 | 0.004 | -0.013 | 0.029 | -0.023 | -0.029 | -0.008 | 0.008 | 0.001 | -0.019 | 0.013 | 0 | -0.042 | -0.01 | 0.011 | -0.038 |
| CKS1B (UniProt P61024) | -0.047 | -0.029 | 0.029 | -0.031 | -0.018 | -0.017 | 0.391 (active) | -0.268 | 0.044 | 0.025 | 0.117 | -0.001 | 0.032 | 0.075 | -0.055 | 0.04 | -0.014 | -0.031 | -0.024 | 0.071 |
| CIP2A (UniProt Q8TCG1) | 0.036 | 0.019 | 0.153 | 0.001 | -0.086 | 0.037 | -0.07 | -0.075 | 0.009 | 0.014 | 0.009 | -0.294 (active) | -0.015 | 0.003 | -0.074 | 0.008 | 0.053 | -0.004 | -0.014 | -0.018 |
| CSTB (UniProt P04080) | 0.007 | 0.001 | 0.077 | 0.043 | 0.044 | -0.027 | -0.376 (active) | 0.174 | 0.013 | 0.086 | -0.051 | 0.089 | -0.023 | 0.069 | 0.011 | 0.025 | -0.011 | 0.023 | -0.042 | -0.143 |
| DOCK10 (UniProt Q96BY6) | 0.095 | -0.008 | -0.054 | 0.085 | 0.027 | 0.043 | -0.747 (active) | 0.387 | 0.001 | 0.007 | -0.354 | -0.028 | 0.208 | 0.133 | 0.046 | 0.067 | -0.002 | 0.05 | -0.042 | 0.084 |
| CNOT2 (UniProt Q9NZN8) | 0.037 | -0.026 | 0.065 | 0.029 | -0.048 | 0.039 | 0.17 | -0.059 | -0.013 | 0.002 | -0.003 | -0.046 | -0.002 | 0.001 | -0.027 | -0.002 | 0.013 | -0.025 | 0.008 | 0.011 |
| CRABP2 (UniProt P29373) | 0.128 | 0.007 | 0.528 | -0.139 | 0.026 | -0.005 | 0.089 | -0.003 | 0.092 | 0.001 | -0.025 | -0.116 | -0.04 | -0.015 | 0.006 | -0.209 | 0.082 | -0.109 | -0.018 | 0.01 |
| DENND4A isoform 2 (UniProt Q7Z401) | -0.024 | 0.024 | 0.029 | 0.011 | -0.069 | 0.004 | -0.132 | 0.099 | 0.059 | 0.025 | -0.067 | -0.141 | -0.024 | 0.077 | -0.001 | 0.013 | 0.032 | -0.018 | 0.17 | -0.041 |
| DNM2 (UniProt P50570) | 0.002 | 0.005 | 0.037 | -0.024 | -0.043 | 0.029 | -0.012 | 0.013 | 0.016 | 0.001 | 0.037 | -0.051 | 0.024 | 0.007 | 0.029 | -0.004 | 0.061 | 0.014 | -0.02 | 0.006 |
| CLCN3 (UniProt P51790) | -0.096 | -0.076 | 0.014 | -0.178 | -0.025 | 0.034 | 0.009 | 0.004 | 0.01 | -0.017 | -0.03 | -0.012 | -0.042 | -0.024 | -0.194 | 0.05 | 0.003 | 0.005 | -0.043 | 0.029 |
| CLPB isoform 2 (UniProt Q9H078) | 0.011 | 0.023 | 0.026 | 0.007 | -0.042 | 0.044 | 0.078 | -0.045 | 0.004 | -0.012 | 0.065 | -0.075 | 0.031 | 0.086 | -0.049 | 0.025 | -0.053 | 0.001 | -0.036 | 0.034 |
| CIB1 (UniProt Q99828) | 0.096 | 0.027 | 0.155 | -0.013 | 0.008 | -0.047 | -0.028 | -0.028 | 0.017 | -0.077 | -0.003 | -0.037 | 0.01 | 0.038 | 0.041 | -0.001 | -0.215 | -0.031 | 0.072 | -0.124 |
| CSPP1 (UniProt Q1MSJ5) | 0.03 | -0.505 (active) | 0.026 | 0.057 | 0.125 | 0.05 | 0.029 | -0.006 | -0.049 | -0.046 | -0.031 | -0.03 | -0.028 | -0.086 | 0.095 | 0.119 | -0.195 | 0.027 | 0.218 | -0.054 |
| DDA1 (UniProt Q9BW61) | -0.02 | 0.038 | -0.004 | 0.003 | 0 | 0.046 | 0 | -0.023 | 0.019 | -0.025 | 0.024 | -0.002 | 0.015 | -0.004 | 0.031 | 0.013 | 0.021 | -0.024 | -0.003 | -0.034 |
| DHFR (UniProt P00374) | -0.047 | 0.206 (active) | 0.061 | -0.035 | 0.013 | 0.046 | 0.072 | -0.019 | -0.008 | 0.042 | 0.03 | -0.111 | -0.001 | 0.039 | -0.023 | 0.01 | 0.141 | 0.017 | -0.192 | 0.028 |
| CSK (UniProt P41240) | 0.43 | 0.304 | 0.187 | -0.046 | -0.09 | -0.068 | 0.015 | 0.096 | 0.37 | -0.043 | 0.076 | -0.088 | 0.262 | 0.068 | -0.027 | -0.026 | -0.063 | 0.072 | -0.008 | -0.01 |
